# Data published in the supplement of paper PMC10338343.
# ± gives the standard deviation.
# Test system: MILI (PIWIL2) piRISC loaded with piRNA #1 (26 nt)
# Test: pre-steady-state target cleavage rate (min^-1); guide: piRNA #1 5'p-UGAGGUAGUAGGUUGUAUAGUAUCCA; MIWI and MILI are mouse PIWI proteins and EfPiwi is from a freshwater sponge; tags in brackets are library labels; higher = faster piRNA-guided slicing of the target
# Details: auxiliary factor: 500 nM mouse GTSF1
# How it was run: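 With or without 500 nM GTSF1 partner protein, 1 nM active affinity-purified piRISC carrying one synthetic guide was mixed with 0.1 nM transcribed, DNA-blocked target RNA library in HEPES–potassium acetate buffer at 33 °C for 0–8 or 0–960 min. Uncleaved targets were sequenced and normalised to depth and to weakly complementary targets, three trials were pooled, and k3 was capped at 0.0001 min^-1. The pre-steady-state cleavage rate came from a burst-and-steady-state fit.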
row,Sequence,pre-steady-state target cleavage rate
1,GGAGACCUAUGAUUACAACCUACUACACUCA,0.00616 ± 0.0025
2,GGAGACCUAACUAUACAACCUAGCUACCUCA,0.0209 ± 0.008
3,GGAGACCUAUGAUAUGAACCUGCUACCUCA,< 0.0001
4,GGAGACCAUACUAUACUACCUACAACCUCA,0.185 ± 0.023
5,GGAGACCUAUGUAUACAACCUACUUCCUGA,0.00819 ± 0.0021
6,GGAGACCUAACUAUACUACCUACUACCACA,0.0974 ± 0.017
7,GGAGACCUAUGAAUACAAGGUACUACCUCA,0.00378 ± 0.003
8,GGAGACCUAUGAUGACAACCUACUACCUCA,0.00556 ± 0.0019
9,GGAGUGGAUACUUUACAACCUACUACGUCA,0.0457 ± 0.0058
10,GGAGACCAUACUUUACAACCUACUAGCUCA,0.0628 ± 0.015
11,GGAGACCUAUGAUUGCAACCUACUACCUCA,0.00532 ± 0.003
12,GGAGACCUAUCUAAUCAACCUACUACCUCA,0.0267 ± 0.0037
13,GGAGACCUAUGAUAUCAUCCUACUACCUCA,0.00256 ± 0.0016
14,GGAGACCUAUGAUUACAACCUAGCUACCUCA,0.00386 ± 0.0032
15,GGAGACCUAUGAUUACAACAUACUACCUCA,0.00271 ± 0.0024
16,GGAGACCUAUGUAUACAAGCUACAACCUCA,0.0946 ± 0.011
